From PubChem BioAssay (NCI)
About 79,000 compounds went through this panel and 15% of them were active in at least one assay; those are over-represented in the sample as a whole. Calls of active or inactive are those of the source. No stated cut-off is given here; in the data, active means growth inhibition above about 70%; inactive means the rest.

What was measured:
[1] = NCI Yeast Anticancer Drug Screen. Data for the rad50 strain (AID 155);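 further: 0% = growth of vehicle-only cultures of the same strain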; conditions: S. cerevisiae rad50 strain growth inhibition, hits give high values
In short: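 A DNA repair-deficient yeast mutant serves as the test organism; compound-induced growth inhibition is calculated against vehicle-treated cells.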

[2] = NCI Yeast Anticancer Drug Screen. Data for the mec2-1 strain (AID 157); conditions: S. cerevisiae mec2-1 strain, hits give high values
In short: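 Each compound was tested on mec2-1 yeast, a strain altered in DNA damage repair or cell cycle control. Growth inhibition is reported relative to vehicle.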

[3] = NCI Yeast Anticancer Drug Screen. Data for the sgs1 mgt1 strain (AID 161);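 further: 0% = growth of cultures given vehicle only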; conditions: S. cerevisiae sgs1 mgt1 strain, hits give high values
In short: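 Read-out: growth inhibition vs vehicle controls. Cells: mutant yeast strain deficient in DNA damage repair.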

[4] = NCI Yeast Anticancer Drug Screen. Data for the cln2 rad14 strain (AID 165);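 further: 0% = growth equal to vehicle treated cultures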; conditions: S. cerevisiae cln2 rad14 strain, hits give high values
In short: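 Test compounds were added to cln2 rad14 yeast cultures; inhibition of growth was then determined by comparison with vehicle treatment.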

[5] = NCI Yeast Anticancer Drug Screen. Data for the bub3 strain (AID 167); conditions: S. cerevisiae bub3 mutant strain, hits give high values
In short: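 Inhibition values come from growth of compound-treated mutant yeast normalised to vehicle-treated controls.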

[6] = NCI Yeast Anticancer Drug Screen. Data for the mlh1 rad18 strain (AID 175); conditions: S. cerevisiae mlh1 rad18 strain growth inhibition, hits give high values
In short: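 Inhibition values reflect reduced growth of mutant yeast versus vehicle-treated controls following compound exposure; the mutations affect DNA damage repair.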

[7] = at 5.0 µM (retest, dose inferred, filed as 0.5)
[8] = at 50.0 µM (retest, dose inferred, filed as 5.0)

Measured: growth inhibition

CCC[CH2][Pb]([CH2]CCC)([O]C(C)=O)[O]C(C)=O
active: [1]; [7] 99% | [1]; [8] 99% | [1]; at 50.0 µM 90% | [2]; [8] 99% | [2]; at 50.0 µM 93.1% | [3]; [7] 99% | [3]; [8] 94% | [3]; at 50.0 µM 94% | [4]; [7] 92% | [4]; [8] 98% | [4]; at 50.0 µM 92.3% | [5]; [7] 99% | [5]; [8] 98% | [5]; at 50.0 µM 92.2% | [6]; [7] 100% | [6]; [8] 99% | [6]; at 50.0 µM 91.5%
inactive: [2]; [7] 63%

Cc1ccc(N=P(c2ccccc2)(c2ccccc2)c2ccccc2)cc1.[I][Hg][I]
active: [1]; [7] 99% | [1]; [8] 99% | [1]; at 50.0 µM 94.7% | [2]; [7] 100% | [2]; [8] 100% | [2]; at 50.0 µM 99.7% | [3]; [7] 100% | [3]; [8] 99% | [3]; at 50.0 µM 98.9% | [4]; [7] 99% | [4]; [8] 99% | [4]; at 50.0 µM 99% | [5]; [7] 99% | [5]; [8] 98% | [5]; at 50.0 µM 98.3% | [6]; [7] 99% | [6]; [8] 99% | [6]; at 50.0 µM 99.3%

C/C(=N\NS(=O)(=O)c1ccc(C)cc1)C(CN1CCOCC1)C(c1ccccc1)c1c(O)c2ccccc2oc1=O (stereo not drawn)
active: [1]; at 50.0 µM 88.5% | [2]; at 50.0 µM 85.8% | [3]; at 50.0 µM 87.4% | [4]; at 50.0 µM 89.2% | [5]; at 50.0 µM 83.7% | [6]; at 50.0 µM 87.6%
inactive: [1]; [7] 15% | [1]; [8] 15% | [2]; [7] 4% | [2]; [8] 4% | [3]; [7] 15% | [3]; [8] 15% | [4]; [7] 5% | [4]; [8] 5% | [5]; [7] 3% | [5]; [8] 3% | [6]; [7] 9% | [6]; [8] 9%

Cc1cc[n+](C2=C(Nc3ccc(Cl)cc3Cl)C(=O)c3ccccc3C2=O)cc1
active: [1]; [8] 90% | [1]; at 50.0 µM 92.3% | [5]; [8] 78% | [6]; at 50.0 µM 81%
inactive: [1]; [7] 41% | [2]; [7] -1% | [2]; [8] 58% | [2]; at 50.0 µM 61.5% | [3]; [7] 1% | [3]; [8] 59% | [3]; at 50.0 µM 66.4% | [4]; [7] 4% | [4]; [8] 39% | [4]; at 50.0 µM 40.2% | [5]; [7] 5% | [5]; at 50.0 µM 61.1% | [6]; [7] 4% | [6]; [8] 58%

O=c1ccn(C2OC(CO)C(O)C2O)c(=O)[n]1[Hg][c]1ccccc1 (stereo not drawn)
active: [1]; [7] 99% | [1]; [8] 99% | [1]; at 50.0 µM 90.8% | [2]; [7] 100% | [2]; [8] 99% | [2]; at 50.0 µM 89.7% | [3]; [7] 100% | [3]; [8] 100% | [3]; at 50.0 µM 85.8% | [4]; [7] 99% | [4]; [8] 99% | [4]; at 50.0 µM 88.3% | [5]; [7] 100% | [5]; [8] 99% | [5]; at 50.0 µM 84.3% | [6]; [7] 98% | [6]; [8] 98% | [6]; at 50.0 µM 91.8%

CCC[CH2][Sn]([N]=C=S)([N]=C=S)[N]=C=S.O=P(c1ccccc1)(c1ccccc1)c1ccccc1.O=P(c1ccccc1)(c1ccccc1)c1ccccc1
inactive: [1]; [7] -5% | [1]; [8] 27% | [1]; at 50.0 µM 50.3% | [2]; [7] -4% | [2]; [8] 15% | [2]; at 50.0 µM 61.2% | [3]; [7] -4% | [3]; [8] 46% | [4]; [7] -2% | [4]; [8] 10% | [4]; at 50.0 µM 23.1% | [5]; [7] -4% | [5]; [8] 33% | [5]; at 50.0 µM 46.2% | [6]; [7] -4% | [6]; [8] 44%
active: [3]; at 50.0 µM 83.2% | [6]; at 50.0 µM 75.3%
